Drawing on PubChem BioAssay AID623911 (Vanderbilt High Throughput Screening Facility, 2012), this text covers manual score for 29 molecules.

Among all 2,100 compounds or so, about 770 (37%) were called active. Some of the results follow. Values without a mark were called inactive.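 The calls were made as follows: active = by-eye trace score of 1 for enhancers or -1 for inhibitors, so actives lie on both sides (some results past the limit were not filed as active); inactive = score 0, or 3 fluorescent, or 4 baseline rise.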

In the assay the target is G protein-activated inward rectifier potassium channel 2 (Homo sapiens) + G protein-activated inward rectifier potassium channel 1 (Homo sapiens) (UniProt P48051+P48549). Briefly: GIRK1/2 thallium flux modulators, retest, confirmation, cell-based, HEK293 rmGlu8/hGIRK1/2, FluoZin-2 (AID 623911). Particulars: HEK293 rmGlu8/hGIRK1/2, thallium flux FluoZin-2; actives lie on both sides; glutamate co-added at its EC20 level.
G protein-activated inward rectifier potassium channel 2 (Homo sapiens) + G protein-activated inward rectifier potassium channel 1 (Homo sapiens), sequence (P48051 whole entry, looked up): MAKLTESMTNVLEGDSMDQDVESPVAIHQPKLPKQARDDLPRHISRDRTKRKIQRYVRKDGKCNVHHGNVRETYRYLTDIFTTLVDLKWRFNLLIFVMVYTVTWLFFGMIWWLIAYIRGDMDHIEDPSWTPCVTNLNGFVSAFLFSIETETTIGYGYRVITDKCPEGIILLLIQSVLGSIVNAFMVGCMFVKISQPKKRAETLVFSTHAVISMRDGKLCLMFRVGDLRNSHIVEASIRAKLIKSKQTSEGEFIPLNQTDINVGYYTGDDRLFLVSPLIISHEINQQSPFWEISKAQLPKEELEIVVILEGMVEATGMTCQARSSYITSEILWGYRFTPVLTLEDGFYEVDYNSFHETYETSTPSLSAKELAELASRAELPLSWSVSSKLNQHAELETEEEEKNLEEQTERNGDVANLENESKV
G protein-activated inward rectifier potassium channel 2 (Homo sapiens) + G protein-activated inward rectifier potassium channel 1 (Homo sapiens), sequence (P48549 whole entry, looked up): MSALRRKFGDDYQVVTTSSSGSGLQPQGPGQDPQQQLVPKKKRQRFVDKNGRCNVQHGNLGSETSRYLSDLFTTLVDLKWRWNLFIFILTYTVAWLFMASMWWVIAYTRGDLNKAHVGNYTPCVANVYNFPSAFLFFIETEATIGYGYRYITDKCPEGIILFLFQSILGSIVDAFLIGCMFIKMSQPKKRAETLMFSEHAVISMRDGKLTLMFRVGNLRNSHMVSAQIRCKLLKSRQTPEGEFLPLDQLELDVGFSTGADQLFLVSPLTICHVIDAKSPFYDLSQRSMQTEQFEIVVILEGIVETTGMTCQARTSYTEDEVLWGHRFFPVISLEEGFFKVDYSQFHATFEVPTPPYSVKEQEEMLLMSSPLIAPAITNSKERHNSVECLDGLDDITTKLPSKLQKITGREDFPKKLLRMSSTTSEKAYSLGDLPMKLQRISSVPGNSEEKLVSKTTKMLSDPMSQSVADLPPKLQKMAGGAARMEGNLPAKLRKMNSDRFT
As to `CC1=NN(c2ccccc2)C(=O)C1C(=O)c1ccc(Cl)cc1` (centres undefined), the manual score was 0.5.

As for `O=C(c1cc(-c2ccccc2)on1)N1CCCC1`, the manual score is 0.

In the case of `Clc1ccc2c(c1)C(N1CCNCC1)Cc1ccccc1S2` (centres undefined), the manual score was -1 (active).

`Cc1ccccc1OCC(=O)Nc1ccccc1N1CCOCC1`: the manual score is -1 (active).

Take `COc1ccc(-c2nc(C#N)c(NCCCN(C)C)o2)cc1OC`: the manual score was 0.

Turning to `COc1ccc(OC)c(C(=O)c2coc3ccc(O)c(CN4CCOCC4)c23)c1`, the manual score is -1 (active).

Take `CCN(CC(=O)c1c(N)n(C)c(=O)n(C)c1=O)c1cccc2ccccc12`: the manual score was 0.

Regarding `COc1ccc(N(CC(=O)NC2CCCC2)C(=O)Cn2nnc(-c3ccc(C)cc3)n2)cc1`, the manual score was 0.

For `S=c1[nH]nc(-c2cc3ccccc3o2)n1Cc1ccccc1`, the manual score was 0.5.

`O=C(CSc1nc2ccccc2n1CCc1ccccc1)N1CCOCC1`: the manual score was 0.

`O=C(NC(=S)Nc1nc2ccccc2s1)c1ccco1`: the manual score is 1 (active).

Turning to `CCCCOc1ccc(C(=O)OC2CC(C)N(C)CC2C)cc1` (centres undefined), the manual score is -1 (active).

For the molecule `CCN(CC)CCN1C(=O)c2oc3ccccc3c(=O)c2C1c1ccc(C)cc1` (centres undefined), the manual score is 0.

Take `COC(=O)c1ccc(C(=O)NC(=S)Nc2nc3c(s2)CCCC3)cc1`: the manual score was 1 (active).

On to `CCOC(=O)C1CCN(C(=O)NC23CC4CC(CC(C4)C2)C3)CC1`, for which the manual score was 0.

As for `COc1ccc(C(=O)Nc2ccccc2)cc1S(=O)(=O)Nc1cc(C)on1`, the manual score is 0.

Consider `COC(=O)c1cc2sccc2n1CC(=O)N1CCCc2ccccc21`, for which the manual score was -1 (active).

Consider `COc1ccc(-c2c3c([nH]c(=S)c2C#N)CCC3)cc1`, for which the manual score is 0.

Take `CN(Cc1ccccc1)C(=S)NC(=O)c1ccc(-c2ccccc2)cc1`: the manual score is 0.

As to `CC1(C)Cc2ccccc2-c2nnc(SCC(=O)Nc3nc4ccccc4s3)n21`, the manual score was 0.

As to `Cc1c(C)[n+](=O)c2c(n1[O-])CCC2`, the manual score is 0.

Turning to `NC(=O)Nc1cccc2ccccc12`, the manual score is 0.

Regarding `O=C(O)C1C2C=CC3(CN(C4CCCC4)C(=O)C13)O2` (centres undefined), the manual score was 0.

Regarding `Cc1oc(-c2cccc(Cl)c2)nc1CN1CCC(C(=O)NCc2ccco2)CC1`, the manual score is -1 (active).

`CN(C)CCNC(=O)c1ccc2c(c1)N(Cc1ccc(F)cc1)CCS2`: the manual score is -1 (active).

`Cc1ccc(C(=O)CC(=O)COc2ccc(Cl)cc2)cc1`: the manual score was 0.

In the case of `CC1CCN(CC(O)COC2CCC(C(C)(C)C)CC2)CC1` (centres undefined), the manual score is -1 (active).

Consider `COc1ccc(/C=N/NC(=O)c2nc(-c3ccccc3)cc(-c3ccccc3)n2)cc1`, for which the manual score was 0.

As for `CC(c1ccc(F)cc1)n1c(-c2ccc3ccccc3n2)n[nH]c1=S` (centres undefined), the manual score is 0.5.
